TEAD-YAP inh = TEAD-YAP interaction inhibition. actives 1.4% (n = 640,000). HEK-TIYL cells, TEAD-Gal4/YAP UAS-luciferase luminescence. inhibition, % at 9.12 µM; in the data active = inhibition above about 32%;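 also: 0% = median of test compound wells and 100% = reference inhibitor wells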
GPR151 activ = human GPR151 activation; Q8TDV0; PathHunter beta-arrestin GPR151 cells, luminescence; activation, % at 11.2 µM; actives 1% (n = 650,000); in the data active = activation above about 4.9%;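 also: 0% = median of compound wells and 100% = cells with positive control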
FBW7 act = activators of human E3 ligase FBW7; Q969H0; AlphaScreen FBW7–phospho-cyclin E peptide binding, activator screen; normalized activity (activation), % at 26.1 µM; actives 0.13% (n = 650,000); AID 1259310; in the data active = normalized activity above about 1.9%;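 also: purified mutant Fbw7 with reduced substrate affinity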
MITF inh = inhibitors of human MITF | O75030 | AlphaScreen MITF homodimerization, bead proximity signal | inhibition, % at 2.6 µM | actives 0.91% (n = 650,000) | AID 1259374; in the data active = inhibition above about 50%;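 also: 0% = vehicle wells with protein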
Target sequence (O75030 whole entry, looked up): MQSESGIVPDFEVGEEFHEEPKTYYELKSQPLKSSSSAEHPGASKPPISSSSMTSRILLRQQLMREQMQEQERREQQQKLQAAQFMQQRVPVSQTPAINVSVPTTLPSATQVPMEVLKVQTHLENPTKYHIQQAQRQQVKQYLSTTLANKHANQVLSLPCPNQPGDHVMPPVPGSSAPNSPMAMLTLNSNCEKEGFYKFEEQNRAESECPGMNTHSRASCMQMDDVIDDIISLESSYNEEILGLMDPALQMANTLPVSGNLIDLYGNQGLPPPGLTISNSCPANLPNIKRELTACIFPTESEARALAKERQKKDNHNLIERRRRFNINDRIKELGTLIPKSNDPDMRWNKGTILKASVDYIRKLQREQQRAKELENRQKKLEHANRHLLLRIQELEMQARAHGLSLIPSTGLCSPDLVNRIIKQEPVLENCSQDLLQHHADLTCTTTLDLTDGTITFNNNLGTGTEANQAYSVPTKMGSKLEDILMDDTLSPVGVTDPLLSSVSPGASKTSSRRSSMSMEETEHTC
MITF inh conf = confirmation of human MITF inhibitors; shares compounds with MITF inh; AlphaScreen MITF homodimerization, biotin/His-MITF beads; inhibition, % at 2.6 µM; actives 16% (n = 4,700); AID 1259372;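 active = inhibition above a cutoff derived from the DMSO control wells, cut at about 28% in these data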;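 also: 0% = MITF dimer wells with DMSO only; inhibitors lower the bead chemiluminescence by keeping MITF from dimerizing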
AS interf DR = AlphaScreen optical interference, dose response counter-screen | shares compounds with MITF inh | AlphaScreen optical interference counterscreen, cell-free | IC50, µM | actives 6% (n = 480) | AID 1259373; call rule not given here
AlphaScreen intf2 = AlphaScreen optical interference, counter-screen; shares compounds with MITF inh; LysRS AlphaScreen counterscreen, signal interference, triplicate; inhibition, % at 2.6 µM; actives 7.6% (n = 4,700); AID 1259376;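 active = inhibition above a cutoff derived from the DMSO control wells, cut at about 30% in these data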
Numbers without * were called inactive; · = no result shown; ! = not active in a repeat. Compounds with a hit are over-represented: about 3.5% of the library has one in this group of screens.

SMILES	TEAD-YAP inh	GPR151 activ	FBW7 act	MITF inh	MITF inh conf	AlphaScreen intf2	others
O=C(O)C1CC(=O)N(Cc2ccc3c(c2)OCO3)C(=Nc2ccc(F)cc2)S1 (stereo unspecified)	7	0	0	11	·	·
CCCCc1ccc(NC(=O)CN2C(=O)c3ccccc3C2=O)cc1	3	-1	0	3	·	·
Cc1ccc(/C=C/C(=O)Nc2ccccc2Cl)o1	-44	-1	0	52*	24	26
COc1cccc(C(=O)NNC(=O)C(=O)NCCO)c1	5	1	1	61*	-6	3
Cc1ccc(-c2noc(C3CCCN(S(=O)(=O)c4ccc(C(C)(C)C)cc4)C3)n2)o1 (stereo unspecified)	4	-1	0	77*	12	15
CC1=C(C(=O)OCCc2ccccc2)C(c2ccccc2Cl)CC(=O)N1 (stereo unspecified)	3	0	0	-1	·	·
COc1cccn2c(C(=O)N3CC(C)OC(C)C3)c(C(F)(F)F)nc12 (stereo unspecified)	-3	1	0	9	·	·
COc1ccc(C2(C(=O)NC(C)c3nc(-c4cccnc4)n[nH]3)CCCCC2)cc1 (stereo unspecified)	1	0	0	1	·	·
NC(=O)c1ncsc1Nc1ccnc(Nc2ccc(N3CCOCC3)cc2)c1	21	3	0	20	·	·
COc1ccc(-c2ccc(NCCCN(C)C)nc2)cc1	4	0	0	-12	·	·
O=C(CC(NCc1cccnc1)C(=O)O)Nc1ccc(Cl)cc1 (stereo unspecified)	1	0	0	-10	·	·
O=C(CN(c1ccc(Cl)c(C(F)(F)F)c1)S(=O)(=O)c1ccccc1)NCc1cccnc1	5	0	0	51*	-4	-6
C=CCN(c1ccccc1)S(=O)(=O)c1ccc2[nH]cc(C(=O)O)c(=O)c2c1	6	0	0	57*	12	-4
COc1ccc(CN2CCN(C(=O)c3ccccc3F)CC2)cc1Br	-3	0	0	54*	27	-10
COc1ccccc1/C=C(/C#N)C(=O)Nc1ccc(O)cc1	10	1	0	-9	·	·
Cc1cccc(CN2CCN(C(=O)c3ccccc3F)CC2)c1	7	2	0	43	·	·
O=C(O)c1ccc(NC2=C/C(=N/S(=O)(=O)c3cccs3)c3ccccc3C2=O)cc1	-11	-2	0	7	·	·
O=C(CNCC1CCCCC1)Nc1ccc(CN2CCCCC2)cc1	-1	0	0	63*	10	14
CC(=O)c1cccc(NC(=O)CCC(=O)Nc2cccc(C(C)=O)c2)c1	9	-1	0	10	·	·
CSC1=C(C#N)C(c2ccncc2)C(C(=O)Nc2ccccc2)=C(C)N1 (stereo unspecified)	-10	1	0	-13	·	·
COCCNc1ccc2ncc(-c3ccc(F)cc3)n2n1	14	0	0	-9	·	·
CC(=O)C1=C(O)C(=O)N(CCCNCCO)C1c1ccccc1 (stereo unspecified)	8	0	1	9	·	·
O=C(CCCCCn1nnc2ccccc2c1=O)N1CCC(O)(c2cccc(C(F)(F)F)c2)CC1	7	2	0	74*	7	2
COc1ccccc1CN1CCN(CC2CC3C=CC2C3)CC1 (stereo unspecified)	9	0	0	69*	-15	6
CN(Cc1ccc(C(N)=O)c(=O)[nH]1)C1CCCCC1	-2	1	0	-12	·	·
SMILES	TEAD-YAP inh	GPR151 activ	FBW7 act	MITF inh	MITF inh conf	AlphaScreen intf2	others
O=C(CSc1ccc2ccccc2c1)N1CCN(c2ccc(O)cc2)CC1	-20	0	0	-5	·	·
Clc1ccc(-c2csc3ncnc(NCCCN4CCOCC4)c23)cc1	-2	1	0	96*	-14	-5
O=C1c2ccccc2C(=O)N1CCCCN(C(=O)c1cc([N+](=O)[O-])ccc1Cl)c1ccc(Cl)cc1	11	0	0	68*	6	11
C=CCNCCOCCOc1c(C)cccc1C(C)(C)C	-8	-1	0	68*	-7	-6
c1ccc(OCCNc2ncnc3nc(Nc4nccc5ccccc45)[nH]c23)cc1	-2	2	0	14	·	·
c1ccc(CN2CCN(Cc3ccncc3)CC2)cc1	6	0	0	80*	-8	0
c1ccc(CSC2=NCCS2)cc1	-19	0	0	-2	·	·
COc1ccc(C2CC(=O)C3=C(C2)Nc2ccccc2N(C(=O)C(F)(F)F)C3c2cc(OC)c(OC)c(OC)c2)cc1 (stereo unspecified)	-6	0	0	-1	·	·
O=C(c1nc2sccn2c1CNCCc1ccncc1)N1CCCCCCC1	3	0	0	-13	·	·
Oc1ccc(CNc2ccccc2Cl)c2cccnc12	16	0	-2	68*	51*	92*
O=[N+]([O-])c1ccccc1S(=O)(=O)N1CCN(Cc2ccncc2)CC1	-3	0	0	76*	10	15
Cc1ccc(-n2c(N)c(C(=O)O)c3nc4ccccc4nc32)cc1C	-4	-1	0	10	·	·
Clc1ccccc1CN1CCN(CC2CC=CCC2)CC1 (stereo unspecified)	0	-1	0	60*	6	-5
S=C(NCCN1CCOCC1)Nc1cccc2cnccc12	-8	0	0	-11	·	·
COc1cccc(-c2cnc(NCc3ccc(F)cc3F)n2C)c1	-5	2	0	51*	-15	-4
FC(F)(F)c1ccccc1CN1CCN(Cc2ccccc2Br)CC1	8	-2	0	62*	5	26
O=C(NO)c1nc[nH]c1C(=O)NO	-1	-2	0	98*	99*	101*
CCOc1ccccc1OCCCN1CCN(CC)CC1	1	0	0	67*	9	13
CCc1cc(OCCOCCN2CCN(CC)CC2)ccc1Cl	-20	-2	0	68*	4	18
Cc1ccc(-c2nc3ncccc3o2)cc1NC(=O)COc1c(C)cc(Cl)cc1Cl	0	-1	0	14	·	·
CCOc1ccc(CN2CCN(C(=O)c3cccs3)CC2)cc1	8	-1	0	60*	9	14
O=C(/C=C/c1ccco1)NCCCNC(=O)/C=C/c1ccco1	-6	0	0	27	·	·
Cc1sc2nc(CNCc3ccco3)[nH]c(=O)c2c1-c1ccccc1	5	3	0	58*	-1	5
O=C(c1ccco1)N1CCN(Cc2ccccc2F)CC1	-2	2	0	61*	10	12
Cc1ccc(OCCCCN2CC(C)OC(C)C2)c([N+](=O)[O-])c1 (stereo unspecified)	4	3	0	63*	-9	-5
Cc1cc(O)c2c(c1)C(=O)c1cccc(O)c1C2=O	-3	0	0	15	·	·

Bioassay records as filed in PubChem BioAssay.
